Shown is part of a subset that was picked to be rich in hits.
IDE exosite inh = insulin-degrading enzyme (human) exo-site inhibition. P14735. purified IDE, FL-6b probe fluorescence polarization; hits give low values. z-score at 20 µM. hit rate 6.3% among 17,000. AID 1259349;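 active means z-score of -3 or lower, meaning strong loss of probe binding signal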;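 further: His-tagged human IDE residues 42-1019 made in E. coli with 30 nM FL-6b probe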
Target sequence (P14735 42-1019 limits assumed): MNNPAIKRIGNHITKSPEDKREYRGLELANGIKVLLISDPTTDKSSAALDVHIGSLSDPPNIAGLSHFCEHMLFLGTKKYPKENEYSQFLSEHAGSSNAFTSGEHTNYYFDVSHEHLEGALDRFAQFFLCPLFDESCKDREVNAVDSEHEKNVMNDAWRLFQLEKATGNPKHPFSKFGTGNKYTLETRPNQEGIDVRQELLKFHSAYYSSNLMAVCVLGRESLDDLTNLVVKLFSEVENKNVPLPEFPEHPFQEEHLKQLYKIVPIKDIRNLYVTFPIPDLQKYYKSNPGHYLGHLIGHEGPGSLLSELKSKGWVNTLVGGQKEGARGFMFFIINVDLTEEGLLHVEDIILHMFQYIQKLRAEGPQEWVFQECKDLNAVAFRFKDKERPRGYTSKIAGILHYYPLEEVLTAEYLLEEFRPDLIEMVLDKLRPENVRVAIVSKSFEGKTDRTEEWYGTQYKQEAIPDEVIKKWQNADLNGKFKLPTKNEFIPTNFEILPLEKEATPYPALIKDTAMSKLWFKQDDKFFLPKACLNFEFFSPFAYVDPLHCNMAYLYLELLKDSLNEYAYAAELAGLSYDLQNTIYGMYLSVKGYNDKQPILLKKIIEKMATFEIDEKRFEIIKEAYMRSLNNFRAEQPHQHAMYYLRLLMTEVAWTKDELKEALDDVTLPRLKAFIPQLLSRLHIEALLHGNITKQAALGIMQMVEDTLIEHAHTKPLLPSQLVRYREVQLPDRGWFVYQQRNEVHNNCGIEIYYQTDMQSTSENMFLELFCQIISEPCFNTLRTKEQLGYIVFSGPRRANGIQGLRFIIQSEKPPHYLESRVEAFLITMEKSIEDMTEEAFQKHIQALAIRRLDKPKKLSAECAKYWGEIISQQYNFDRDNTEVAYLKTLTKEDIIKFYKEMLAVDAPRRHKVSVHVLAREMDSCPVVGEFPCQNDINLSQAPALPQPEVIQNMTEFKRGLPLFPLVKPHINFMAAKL
Large screens that a line does not name were inactive.

C[C@H](CO)N1C[C@H](C)[C@@H](CN(C)C(=O)c2ccccc2)Oc2ncc(C#Cc3ccccc3)cc2C1=O	none
C[C@H](CO)N1C[C@H](C)[C@@H](CN(C)C(=O)CCCN(C)C)OCCCC[C@H](C)Oc2ccc(NC(=O)Nc3ccc4c(c3)OCO4)cc2C1=O	none
COc1ccccc1-c1ccc([C@@H]2[C@H](C#N)N[C@@H]2CO)cc1	IDE exosite inh -9.3
COc1ccc2c3c(n(C)c2c1)[C@H](CO)N(Cc1ccccc1Cl)CC31CCN(C(=O)CC2CC2)CC1	IDE exosite inh -4.1
N#C[C@@H]1[C@H](c2ccc(C#Cc3ccccc3F)cc2)[C@@H](CO)N1C(=O)C1CCC1	IDE exosite inh -4.8
COc1ccc(-c2ccc([C@H]3[C@H]4CN(C(=O)C5CCCC5)CC(=O)N4[C@H]3CO)cc2)cc1	none
COCC#Cc1ccc([C@H]2[C@@H](CO)N3C(=O)CN(C(=O)Nc4ccccc4F)C[C@H]23)cc1	none
CCCNC(=O)N1CC2(CCN(C(=O)Nc3cccc(F)c3)CC2)c2c(n(C)c3cc(OC)ccc23)[C@H]1CO	none
OC[C@@H]1[C@@H](c2ccc(C#Cc3ccccc3F)cc2)[C@@H]2CN(CC3CCOCC3)CCCCN12	none
COc1ccccc1C#Cc1ccc([C@@H]2[C@@H](C#N)N(C(=O)C3CCC3)[C@H]2CO)cc1	IDE exosite inh -4.8
O=S(=O)(Cc1ccccc1)N1CCCCN2[C@H](C1)[C@@H](c1ccc(-c3ccccc3)cc1)[C@@H]2CO	none
COc1ccc(-c2ccc([C@H]3[C@H](CO)N[C@@H]3C#N)cc2)cc1	none
COc1ccc2c3c(n(C)c2c1)[C@@H](CO)N(C(=O)c1ccc(F)cc1)CC31CN(CC2CCOCC2)C1	none
O=C(CN1CCOCC1)N1CCCCN2[C@H](CO)[C@H](c3ccc(C#Cc4ccccc4)cc3)[C@@H]2C1	IDE exosite inh -12.9
CCC(=O)N1[C@H](C#N)[C@H](c2ccccc2-c2cccc(C)c2)[C@H]1CO	none
CN(C[C@@H]1N[C@H](CO)[C@@H]1c1ccc(-c2cccc(F)c2)cc1)C(=O)C1CCC1	none
O=C(NC1CCCC1)N1CC(=O)N2[C@H](CO)[C@H](c3ccc(-c4cccnc4)cc3)[C@H]2C1	none
CCCNC(=O)Nc1ccc2c(c1)OC[C@H](C)N(S(C)(=O)=O)C[C@@H](C)[C@H](OC)CN(C)C2=O	none
COc1ccccc1C#Cc1ccc([C@@H]2[C@@H](C#N)N(C(=O)C3CCC3)[C@@H]2CO)cc1	IDE exosite inh -4.6
O=C(Nc1ccc(F)cc1)N1CC(=O)N2[C@@H](CO)[C@H](c3ccc(-c4ccccc4)cc3)[C@@H]2C1	none
COc1cc(CN2CC3(CN(C(=O)Nc4c(C)noc4C)C3)c3c([nH]c4cc(OC)ccc34)[C@H]2CO)cc(OC)c1	none
O=C(CN1CCOCC1)N1CCCCN2[C@@H](CO)[C@@H](c3ccc(-c4ccccc4)cc3)[C@@H]2C1	none
N#C[C@H]1[C@@H](c2ccccc2)[C@@H](CO)N1S(=O)(=O)c1ccc(-c2ccccc2)cc1	none
CCCC#Cc1ccc([C@H]2[C@H](CO)N3C(=O)CN(C(=O)Nc4ccccc4)C[C@@H]23)cc1	none
O=C(c1cccnc1)N1CCCCN2[C@@H](CO)[C@@H](c3ccc(C#Cc4cccnc4)cc3)[C@@H]2C1	none
CC(C)NC(=O)N1[C@@H](CO)[C@@H](c2ccccc2)C12CN(Cc1cc(F)cc(F)c1)C2	none
CCCNC(=O)N1CC(=O)N2[C@H](C1)[C@@H](c1ccc(-c3ccc(C)cc3)cc1)[C@@H]2CO	none
CO[C@H](CN(C)Cc1cc(F)ccc1F)[C@@H](C)CN([C@H](C)CO)S(=O)(=O)c1ccc(C)cc1	none
N#C[C@@H]1[C@@H](c2ccccc2-c2ccccc2)[C@H](CO)N1C(=O)NC1CCCC1	none
COCC(=O)N1[C@H](C#N)[C@@H](c2ccccc2-c2cccc(F)c2)[C@@H]1CO	none
CN1C(=O)c2cc(NS(=O)(=O)c3cccc(F)c3)ccc2OC[C@@H]2O[C@@H](CC(=O)N3CCc4ccccc4C3)CC[C@H]21	none
CN(C)C(=O)c1ccc(-c2ccc([C@H]3[C@@H](C#N)N(C(=O)C4CCC4)[C@@H]3CO)cc2)cc1	none
O=C1N[C@@H](c2ccccc2)COCc2cn(nn2)CC[C@H]1Cc1cccc(Cl)c1	none
OC[C@H]1[C@@H](c2ccc(-c3ccc(F)cc3)cc2)[C@H]2CN(Cc3ccncc3)CCCCN21	none
COCC(=O)N1CCCCN2[C@H](CO)[C@@H](c3ccc(-c4ccccc4)cc3)[C@H]2C1	none
O=C(CN1CCOCC1)N1CCCCN2[C@H](C1)[C@@H](c1ccc(/C=C/c3ccccc3)cc1)[C@@H]2CO	IDE exosite inh -4.6
CN(C)C(=O)c1cccc(-c2ccc([C@@H]3[C@@H](C#N)N(C(=O)C4CCC4)[C@@H]3CO)cc2)c1	IDE exosite inh -4.2
COc1ccc2c3c(n(C)c2c1)[C@H](CO)N(C(=O)Nc1ccc(F)cc1)CC31CCN(C(=O)Nc2ccc(F)cc2F)CC1	none
COc1cccc(C#Cc2ccc([C@@H]3[C@H](CO)N4C(=O)CN(C(C)=O)C[C@@H]34)cc2)c1	IDE exosite inh -15
COCC(=O)N1CC(=O)N2[C@@H](CO)[C@@H](c3ccc(Br)cc3)[C@@H]2C1	none
C[C@H](NC(=O)[C@@H]1[C@@H](CO)[C@@H]2Cn3c(ccc(-c4ccccc4F)c3=O)[C@H]1N2)c1ccccc1	none
CN1C(=O)c2cc(NC(=O)c3cscn3)ccc2OC[C@H]2O[C@@H](CC(=O)N3CCOCC3)CC[C@H]21	none
O=C(NC1CCCC1)N1CC(=O)N2[C@H](CO)[C@@H](c3ccc(-c4cccnc4)cc3)[C@H]2C1	none
CCCNC(=O)N1CC(=O)N2[C@H](CO)[C@H](c3ccc(-c4cccc(C)c4)cc3)[C@@H]2C1	IDE exosite inh -16
CC(=O)N1CCCCN2[C@@H](CO)[C@@H](c3ccc(Br)cc3)[C@@H]2C1	none
COc1ccccc1NC(=O)N1CCCCN2[C@H](C1)[C@H](c1ccc(-c3ccc(C)cc3)cc1)[C@@H]2CO	none
COc1ccc(NC(=O)N2CCCCN3[C@H](CO)[C@H](c4ccc(-c5ccccc5C)cc4)[C@@H]3C2)cc1	none
Cc1cccc(-c2ccc([C@H]3[C@H]4CN(C(=O)c5cccnc5)CCCCN4[C@H]3CO)cc2)c1	none
CC[C@H]1CC=CC[C@@H](C)Oc2ccccc2C(=O)N(C)[C@H](C)C(=O)N1 (mixture of isomers)	none
O=C(c1ccc(F)cc1)N1CC(=O)N2[C@H](CO)[C@H](c3ccc(C#CCC4CCCC4)cc3)[C@@H]2C1	none
N#C[C@H]1[C@H](c2ccc(-c3cccnc3)cc2)[C@@H](CO)N1C(=O)C1CC1	none
C[C@@H]1CCCCO[C@@H](CN(C)C(=O)Nc2ccccc2)[C@H](C)CN([C@H](C)CO)C(=O)c2cc(NC(=O)Nc3ccccc3)ccc2O1	none
O=C(c1ccc(F)cc1)N1CC(=O)N2[C@H](CO)[C@@H](c3ccc(/C=C/c4ccccc4)cc3)[C@H]2C1	none
COCC(=O)N1[C@H](C(=O)NCc2ccccc2)[C@@H](CO)[C@@H]2Cn3c(cccc3=O)[C@@H]21	none
COc1ccc(-c2ccc([C@H]3[C@@H](CO)N4C(=O)CN(C(=O)C5CCCC5)C[C@@H]34)cc2)cc1	none
OC[C@H]1[C@@H](c2ccc(C#CC3(O)CCCC3)cc2)[C@@H]2CN(Cc3cccnc3)CCCCN12	none
COc1ccccc1-c1ccc([C@@H]2[C@H](CO)N3CCCCN(C(=O)NC4CCCC4)C[C@@H]23)cc1	IDE exosite inh -16
CCCNC(=O)N1C[C@@H]2N[C@H](C1)C2c1ccc(-c2ccc(OC)cc2)cc1 (stereo partly specified)	none
CC(C)C#Cc1ccc([C@@H]2[C@@H](CO)N3CCCCN(C(=O)NC(C)C)C[C@H]23)cc1	none
